An excerpt weighted towards active compounds, which were near 10% of everything screened.
NS1 function inh: influenza NS1 inhibition. Potency, µM (titrated, usually from 46.1 µM), inactives show at the top dose activity, positive = more growth. actives 0.4% (n = 270,000). AID 2326; further: actives are rising curves; nearly all actives have a fitted effect of over 50% in size
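Recovery from NS1-induced slow growth read by OD600 in budding yeast switched to galactose assay medium (pH 6.0, -URA) at 1:100 dilution. Compound 23 nl per well; the matching strain lacking NS1 serves as control.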
Pf growth 96h: P. falciparum growth inhibition at 96 hours. actives 6.9% (n = 320,000). Potency, µM (highest dose often 28.7 µM), inactives show top-dose activity change, negative = inhibition, usual class: inhibitors. AID 504834. P. falciparum luciferase reporter growth, 96 h; active means well fitted inhibition curve with a large enough effect; inconclusive means small, poorly fitted or top-dose-only effect, or another doubt; inactive means no such curve, though single readings can be large or run the other way; further: on the % scale 0 is the no-effect control and ±100 the full control effect
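P. falciparum expressing integrated firefly luciferase, in erythrocytes at 2% hematocrit, 0.05% parasitemia, incubated with compounds 96 h at 37 C, 5% CO2. Growth inhibition read as loss of luminescence; two-generation exposure targets delayed-death apicoplast inhibitors.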
SARS PLpro yeast: inhibitors of SARS-CoV papain-like protease in yeast; S. cerevisiae expressing SARS-CoV PLpro, growth rescue; Potency, µM (top dose mostly 32.9 µM), for the others: at the top dose activity, positive = growth rescue, hits mostly activators; actives 0.19% (n = 330,000); further: 0% is about no effect; nearly all actives have a fitted effect of over 55% in size
Pf growth 48h: inhibits P. falciparum growth in the first generation, 48 h; Potency, µM (doses to about 28.7 µM), inactives show at the top dose activity change, negative = inhibition, hits mostly inhibitors; actives 5.9% (n = 310,000); P. falciparum luciferase growth in erythrocytes, 48 h; active means well fitted inhibition curve with a large enough effect; inconclusive means small, poorly fitted or top-dose-only effect, or another doubt; inactive means no such curve, though single readings can be large or run the other way; further: on the % scale 0 is the no-effect control and ±100 the full control effect
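First compound was added to culture medium, then infected red cells at 0.1% parasitemia and 2% hematocrit (final). After incubation at 37 C under 5% CO2, luciferase detection reagent was dispensed and light output recorded.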
* marks the source's active call; other numbers are inactive results; [ ] = dose if it differs, or a comment. Unless noted, the call rests on the fitted dose curve. Potency means the concentration at half of the fitted maximal effect.

What do the screens show for `Cc1cc(N2CCCC(C(=O)Nc3cccc(Cl)c3)C2)n2ncnc2n1` (stereo unspecified)?
NS1 function inh: -1%; Pf growth 96h: 15µM*; SARS PLpro yeast: 0%; Pf growth 48h: -2%

Results for CN1[C@@H]2CC[C@H]1CC(OC(c1ccccc1)c1ccccc1)C2 (stereo partly specified) ?
NS1 function inh: -3%; Pf growth 96h: 4.8µM*; Pf growth 48h: 17µM*

How did CC[n+]1c(/C=C2/C=C(C)CC(C)(C)C2)sc2ccc(OC)cc21 do in these assays?
NS1 function inh: -7%; Pf growth 96h: 36%; SARS PLpro yeast: -15%; Pf growth 48h: 0.37µM*

How did CCOC(=O)CC(=O)CSc1nc2sc(C)cc2c(=O)n1Cc1ccco1 do in these assays?
NS1 function inh: -14%; SARS PLpro yeast: 4%; Pf growth 48h: 4.7µM*

How did C=CC[n+]1c(C)csc1Nc1ccc(C)cc1 do in these assays?
Pf growth 96h: 26%; SARS PLpro yeast: 3%; Pf growth 48h: 20%

How did NC(Cc1ccccc1)(C(=O)O)C(=O)O do in these assays?
NS1 function inh: -2%

How did O=C(C[C@@H]1C/C=C\C[C@H](NC(=O)OCC2c3ccccc3-c3ccccc32)C(=O)O[C@H](c2ccccc2)CNC1=O)NCCO do in these assays?
SARS PLpro yeast: 0%

What do the screens show for `CCN(C(=O)CSc1nnnn1-c1ccccc1)C1CCS(=O)(=O)C1` (stereo unspecified)?
Pf growth 96h: 25%; SARS PLpro yeast: 2%; Pf growth 48h: 23%

Results for N#CCC(=O)N/N=C/c1cccc(Oc2ccccc2)c1 ?
NS1 function inh: inconclusive; Pf growth 96h: -3%; SARS PLpro yeast: 0%; Pf growth 48h: 247%

Results for O=C(c1ccc2c(c1)OCO2)N(CC1CCCO1)C1(C(=O)NC2CCCC2)CCCCC1 (stereo unspecified) ?
NS1 function inh: 0%; Pf growth 96h: inconclusive; SARS PLpro yeast: 2%; Pf growth 48h: 12µM*

Results for Cc1nc2ccccc2c(=O)n1Cc1ccco1 ?
NS1 function inh: 5%; Pf growth 96h: -29%; SARS PLpro yeast: 0%; Pf growth 48h: 16%

Results for N=c1ccn(Cc2ccc(Cl)c(Cl)c2)cc1 ?
NS1 function inh: -11%; Pf growth 96h: -33%; SARS PLpro yeast: -3%; Pf growth 48h: 0.59µM*

Results for COc1ccc(S(=O)(=O)N2CCN(C3CCCCCCC3)CC2)cc1 ?
NS1 function inh: 3%; Pf growth 96h: -4%; SARS PLpro yeast: -2%; Pf growth 48h: 17%

How did CCc1ccc(NC(=O)CSc2nc(=O)n(CCCN(C)C)c3c2CCC3)cc1 do in these assays?
Pf growth 96h: -18%; SARS PLpro yeast: -4%; Pf growth 48h: inconclusive

Results for COc1cc(C)c(CN2CCC(n3nccc3NC(=O)C3CCOC3)CC2)cc1C (stereo unspecified) ?
NS1 function inh: -8%; Pf growth 96h: inconclusive; SARS PLpro yeast: inconclusive; Pf growth 48h: 15%

What do the screens show for `CCC(C)NC(=O)c1ccc(C)c(NC(=O)C2=C(C)OCCS2)c1` (stereo unspecified)?
NS1 function inh: 0%; Pf growth 96h: 27%; SARS PLpro yeast: 1%; Pf growth 48h: -4%

Results for COC(=O)C1=C(C)N(Cc2ccc(C)cc2)C(=O)/C1=C\c1cc(OC)c(OC)c(OC)c1 ?
NS1 function inh: 23%; Pf growth 96h: 34%; SARS PLpro yeast: -4%; Pf growth 48h: 10µM*

What do the screens show for `COc1ccc(S(=O)(=O)N2CCOCC2)cc1NC(=O)CCNC(=O)c1ccc([N+](=O)[O-])cc1`?
Pf growth 96h: inconclusive; SARS PLpro yeast: -10%; Pf growth 48h: -1%

What do the screens show for `CCCc1ccc(OCc2ccc(C(=O)N3CCSCC3)o2)cc1`?
NS1 function inh: -7%; Pf growth 96h: 31%; SARS PLpro yeast: -3%; Pf growth 48h: 44%

How did CCN1C(=NCCc2cccs2)N[C@@H](CCc2ccccc2)[C@H](C(=O)NCCc2cccs2)[C@H]1C do in these assays?
NS1 function inh: 8%; Pf growth 96h: 7%; SARS PLpro yeast: -7%; Pf growth 48h: 1.5µM*

What do the screens show for `O=c1c2ccccc2nc2n1CCO2`?
NS1 function inh: 1%; Pf growth 96h: 13%; SARS PLpro yeast: -2%

What do the screens show for `O=C(CSc1n[nH]c(=O)n1C1CC1)c1c[nH]c2ccccc12`?
Pf growth 96h: -27%; SARS PLpro yeast: -5%; Pf growth 48h: 8%

How did Cc1cc(C(=O)NCCC2=CCCCC2)no1 do in these assays?
NS1 function inh: -15%; Pf growth 96h: 20%; SARS PLpro yeast: 5%; Pf growth 48h: 20%

What do the screens show for `O=C(NCCN1CCCC1)c1ccc2c(c1)N(Cc1ccccc1)C(=O)c1ccccc1S2(=O)=O`?
NS1 function inh: -5%; Pf growth 96h: 29%; SARS PLpro yeast: 1%; Pf growth 48h: 8.3µM*

Results for COc1ccccc1C(=O)Nc1ccnn1C1CCN(Cc2cnn(C)c2C)CC1 ?
NS1 function inh: -13%; Pf growth 96h: 6.6µM*; SARS PLpro yeast: -3%; Pf growth 48h: -5%

Results for CC(C)(C)c1ccc(C(=O)NCC(=O)NCc2ccccn2)cc1 ?
Pf growth 96h: 37%; SARS PLpro yeast: -12%; Pf growth 48h: 35%

What do the screens show for `CCCCn1c(N)c(N(CC(C)C)C(=O)c2cccc(S(=O)(=O)N(C)c3ccc(C)cc3)c2)c(=O)[nH]c1=O`?
Pf growth 96h: inconclusive; SARS PLpro yeast: -8%; Pf growth 48h: 6.6µM*

What do the screens show for `O=c1[nH]c(SCc2ccc([N+](=O)[O-])cc2)nc2[nH]ncc12`?
NS1 function inh: 6%; Pf growth 96h: 7.4µM*; SARS PLpro yeast: 1%; Pf growth 48h: inconclusive

Results for CCN1CCN(c2ccc(S(=O)(=O)N3CCOCC3)cc2NC(=O)c2cccc([N+](=O)[O-])c2)CC1 ?
SARS PLpro yeast: 0%

Results for Cc1noc(/C=C/N(C)C)c1S(=O)(=O)N1CCCC(C(=O)NC2CCCCC2)C1 (stereo unspecified) ?
NS1 function inh: inconclusive; Pf growth 96h: 37%; SARS PLpro yeast: 6%; Pf growth 48h: inconclusive

What do the screens show for `CN(CC(=O)Nc1ccccc1Br)C(=O)c1ccc(-c2ccc(Cl)cc2)o1`?
NS1 function inh: -19%; Pf growth 96h: inconclusive; SARS PLpro yeast: -3%; Pf growth 48h: inconclusive

Results for CC(C)OC(=O)C1C(=O)CC(C)(O)C(C(=O)OC(C)C)C1c1cccc(O)c1 (stereo unspecified) ?
NS1 function inh: -5%; Pf growth 96h: 4.1µM*; SARS PLpro yeast: 0%; Pf growth 48h: -3%

How did O=C1C(=O)c2ccccc2C(O)=C1c1cccc([N+](=O)[O-])c1 do in these assays?
NS1 function inh: -37%; Pf growth 96h: 7.4µM*; SARS PLpro yeast: 1%; Pf growth 48h: inconclusive

What do the screens show for `CC(=O)C1=C(O)C(=O)N(c2ccccn2)C1c1ccc(C)cc1` (stereo unspecified)?
NS1 function inh: 12%; Pf growth 96h: 0.37µM*; SARS PLpro yeast: -1%; Pf growth 48h: 4%

High-throughput results (PubChem)
